Laboratory results: PubChem BioAssay (NCATS)
Values joined by “and” are separate entries in the source; they are usually repeats but may differ in a detail not shown here. Identical values can stand only once. Inconclusive results are not listed. Active and inactive are the calls of the source. Unless noted, calls come from the whole dose curve; as a rule, active = well fitted curve in the direction sought with a large enough effect; inconclusive = small, poorly fitted or top-dose-only effect, or another doubt; inactive = no such curve, though single readings can be large; an effect the other way counts as inactive or inconclusive.

Legend:
[1] = Cell Viability - MRC5 (AID 434; calls by dose curve;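 note: potency is the fitted concentration of half-maximal effect; cells exposed to compound for 40 hours at 37 °C; potency reflects cytotoxicity seen as loss of intracellular ATP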); conditions: MRC5 lung fibroblast viability, qHTS
Method in brief: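 ATP luminescence read-out (CellTiter-Glo, 20 min RT) after 40 hr, 37 °C compound exposure of 1500 MRC5 cells/well. Data normalized to DMSO (basal) and 100 uM tamoxifen (100% inhibition); AC50 from standard Hill equation.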

[2] = Cell Viability - HUV-EC-C (AID 542); conditions: HUV-EC-C endothelial cell viability, qHTS; series mostly up to 92.2 µM;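 note: cells exposed to compound for 40 hours; % is set by controls: 0 for no effect and ±100 for the full control effect; nearly all actives have a fitted effect of over 35% in size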
Method in brief: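 Cells were seeded at 1000 per well and incubated 5 hr at 37 °C before compound addition. After 40 hr at 37 °C, CellTiter-Glo reagent was added for 20 min and luminescence read. AC50 values came from Hill-equation modelling.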

[3] = Cellular Toxicity (caspase-3) HepG2 (AID 654); conditions: HepG2 caspase-3 activation, luminescence; series mostly up to 92.2 µM;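 note: cells exposed to compound for 16 hours before reading; 0% = DMSO alone and 100% = caspase signal from 100 µM tamoxifen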
Method in brief: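 Caspase 3/7 activation in HepG2 is measured as rising luminescence after a 16 hr treatment at 37 °C. Values are scaled between DMSO basal and 100 uM tamoxifen, and AC50 is fitted with the Hill equation.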

[4] = Cellular Toxicity (caspase-3) HUV-EC-C (AID 656); conditions: HUV-EC-C cells, caspase-3 activation (apoptosis); series mostly up to 92.2 µM
Method in brief: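 Read-out: luminescence proportional to caspase 3/7 activity, measured 20 min after adding Caspase-Glo 3/7 reagent. Cells (HUV-EC-C) had received compound for 16 hr at 37°C. Increases relative to DMSO and 100 uM tamoxifen gave concentration-response AC50 values.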

[5] = Cellular Toxicity (caspase-3) MRC-5 (AID 659); conditions: MRC-5 cells, luminescence, normalized: DMSO 0%, 10 µM staurosporine 100%; series mostly up to 91.7 µM
Method in brief: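 MRC-5 fibroblasts, 1500/well; 16 h cpd, 37 °C; Caspase-Glo 3/7, 1 h RT; lumi read. Norm: DMSO = 0%, 10 uM staurosporine = 100%. Hill-fit AC50 from qHTS conc-response.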

[6] = Cellular Toxicity (caspase-3) SK-N-SH (AID 661); conditions: SK-N-SH caspase-3 activation, qHTS, DMSO as zero, staurosporine as full; series mostly up to 91.7 µM
Method in brief: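 Cells were seeded and incubated 5 hr at 37 °C, dosed with compound over a concentration range for 16 hr, then given Caspase-Glo 3/7 reagent for 1 hr at room temperature before luminescence reading.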

[7] = Cellular Toxicity (caspase-3) Hek293 (AID 664); conditions: HEK293 caspase-3 activation, DMSO = 0%, 100 µM tamoxifen = 100%; at 92.2 µM (top of the series);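 note: cells exposed to compound for 16 h at 37 °C before readout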
Method in brief: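 qHTS, HEK293 (human embryonic kidney), 16 h cpd exposure in complete medium. Caspase-3/7 activation = luminescence increase; normalized to DMSO/100 uM tamoxifen; Hill-fit AC50.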

[8] = Cellular Toxicity (caspase-3) N2a (AID 665); conditions: N2a cells, luminescence, normalized: DMSO 0%, 10 µM staurosporine 100%; series mostly up to 92.2 µM;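 note: compound exposure lasted 16 h at 37 °C before readout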
Method in brief: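 Caspase-3/7 activation, measured as increased luminescence from aminoluciferin release, is quantified in mouse N2a cells exposed to compounds for 16 h. Values are normalized to DMSO and 10 uM staurosporine, with AC50 derived by Hill modelling.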

[9] = Cellular Toxicity (caspase-3) NIH 3T3 (AID 666); conditions: NIH 3T3 caspase-3 activation, apoptosis/toxicity, 0% DMSO, 100% is 100 µM tamoxifen; series mostly up to 92.2 µM;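 note: caspase signal read after 16 h compound exposure; 0% = DMSO basal and 100% = 100 µM tamoxifen stimulation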
Method in brief: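 Cells were plated at 1000 per well and incubated 5 hr at 37°C, then compound was added for 16 hr. Caspase-Glo 3/7 reagent followed for 20 min at room temperature before luminescence was read.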

[10] = Cellular Toxicity (caspase-3) Renal Proximal Tubule (AID 667); conditions: renal proximal tubule cells, primary cells freshly taken from rat; Potency: caspase-3 activation; series mostly up to 91.7 µM;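 note: cells exposed to compound for 16 hours at 37 °C before detection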
Method in brief: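 In qHTS format, rat primary proximal tubule cells seeded at 1000 per well are exposed to compounds for 16 hours at 37 °C. An increase in Caspase-Glo 3/7 luminescence indicates caspase activation.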

[11] = MultiTox-Fluor Cytotoxicity Assay - LYMP1-001 - Dead Cells (AID 946); conditions: LYMP1-001 lymphoblastoid cells, dead-cell protease fluorescence; series mostly up to 92.2 µM;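 note: 0% = DMSO and 100% = tetraoctylammonium bromide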
Method in brief: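 LYMP1-001 lymphoblastoid cells (2500/well) treated 16 h at 37 C. Dead-cell protease cleavage of bis-AAF-R110 read at Ex/Em 485/520. Normalized to DMSO and 15 uM tetraoctylammonium bromide; AC50 from Hill fits.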

[12] = MultiTox-Fluor Cytotoxicity Assay - LYMP1-003 - Dead Cells (AID 961); conditions: LYMP1-003 lymphoblastoid cells, dead-cell protease fluorescence; series mostly up to 92.2 µM;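 note: 0% = DMSO and 100% = tetraoctylammonium bromide; nearly all actives have a fitted effect of over 70% in size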
Method in brief: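 LYMP1-003 human lymphoblastoid cells (2500/well) exposed to compound 16 h at 37 C in complete medium; dead-cell protease read with bis-AAF-R110 fluorescence (Ex/Em 485/520) after 60 min at room temperature. Normalized to DMSO and 15 uM tetraoctylammonium bromide; AC50 from Hill fit.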

[13] = MultiTox-Fluor Cytotoxicity Assay - LYMP1-003 - Live Cells (AID 962); conditions: LYMP1-003 lymphoblastoid cells, MultiTox-Fluor live-cell protease fluorescence; series mostly up to 92.2 µM;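 note: 0% = DMSO only and full loss = 92 µM tetraoctylammonium bromide; cytotoxic hits lower the live-cell protease signal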
Method in brief: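 Acute cytotoxicity is scored as a drop in live-cell protease activity in human lymphoblastoid LYMP1-003 cells after 16 hr compound exposure at 37 C. AC50 values come from Hill-equation modelling of concentration-response data.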

[14] = Cell Viability - LYMP1-003 - Assay at 24 hr (AID 963); conditions: LYMP1-003 lymphoblastoid cell viability; series mostly up to 92.2 µM;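 note: plate controls were DMSO only for no effect and tetraoctylammonium bromide positive control for full effect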
Method in brief: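 Cytotoxicity is scored as a concentration-dependent fall in ATP-linked luciferase signal in human lymphoblastoid LYMP1-003 cells treated 24 hr at 37 C in complete culture medium.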

[15] = Cell Viability - LYMP1-002 - Assay at 24 hr (AID 993); conditions: LYMP1-002 lymphoblastoid cells viability; series mostly up to 92.2 µM; note: % is set by controls: 0 for no effect and ±100 for the full control effect
Method in brief: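 Acute toxicity is measured as concentration-dependent loss of cellular ATP in a human lymphoblastoid line (Coriell LYMP1-002) after 24 h treatment in complete medium. ATP is quantified by luciferase luminescence and AC50 derived by Hill modelling.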

[16] = qHTS Assay for Identification of Small Molecule Inducers of Hypoxia Response (AID 2120; active = well fitted curve in the direction sought with a large enough effect in the signal ratio, with a control signal flat, not every such curve was filed as active; the % refers to the signal ratio; note: 0% is about no effect); conditions: hypoxia response reporter cells, beta-lactamase ratio readout; series mostly up to 104 µM
Method in brief: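 Cell-based qHTS for reporter induction: hypoxia response element controlled beta-lactamase in ME-180 cells. Compounds incubated 17 h at 37 degrees C; activity from blue/green (460/530 nm) ratio, inducers ranked by AC50.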

[17] = biological target: Peroxisome proliferator-activated receptor alpha (Homo sapiens) (UniProt Q07869); test: qHTS assay for small molecule agonists of the peroxisome proliferator-activated receptor alpha (PPARalpha) signaling pathway (AID 651778); conditions: PathHunter PPARalpha complementation, chemiluminescence, 6 h; max response: active compounds read high; note: % of control where 0% means no effect
Chain of Peroxisome proliferator-activated receptor alpha (Homo sapiens) (Q07869 whole entry, looked up, the tested form may be a part): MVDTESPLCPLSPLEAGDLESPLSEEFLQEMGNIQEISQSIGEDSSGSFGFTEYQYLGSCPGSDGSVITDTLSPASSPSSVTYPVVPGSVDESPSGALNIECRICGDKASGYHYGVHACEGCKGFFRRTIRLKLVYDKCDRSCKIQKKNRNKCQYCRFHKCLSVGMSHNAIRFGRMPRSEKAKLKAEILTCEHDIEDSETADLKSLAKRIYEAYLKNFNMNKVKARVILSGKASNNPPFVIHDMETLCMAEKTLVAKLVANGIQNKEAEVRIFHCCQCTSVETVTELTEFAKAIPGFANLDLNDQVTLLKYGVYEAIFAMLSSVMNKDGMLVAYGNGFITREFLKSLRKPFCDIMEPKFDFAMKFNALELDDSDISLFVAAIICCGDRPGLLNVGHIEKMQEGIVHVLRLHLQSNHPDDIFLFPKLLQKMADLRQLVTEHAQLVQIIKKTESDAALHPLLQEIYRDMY
Method in brief: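 Enzyme-fragment complementation assay in which ligand-bound PPARalpha translocates and forms an active enzyme that generates chemiluminescence. Cells were plated overnight, exposed to compound for 6 hr at 37 C, and then given detection reagent for 60 min at room temperature.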

[18] = qHTS assay for small molecule agonists of the antioxidant response element (ARE) signaling pathway measured by Nrf2-dependant transcriptional activity - cell viability counter screen (AID 720653; active = well fitted curve in the direction sought with a large enough effect in the repeat runs; an effect the other way counts as inactive or inconclusive; note: % is set by controls: 0 for no effect and ±100 for the full control effect); conditions: ARE-bla HepG2 viability, CellTiter-Glo ATP luminescence, 16 h; max response: active compounds read low
Method in brief: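 ARE-bla HepG2 cells treated with compounds for 16 h at 37C; this counter screen measures viability as intracellular ATP by CellTiter-Glo luminescence after 30 min at room temperature.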

[19] = qHTS assay for cell viability of HEK293 cells (AID 743288); conditions: ATP luminescence (CellTiter-Glo), 18 h; max response: active compounds read low; note: % is set by controls: 0 for no effect and ±100 for the full control effect; nearly all actives have a fitted effect of over 50% in size
Method in brief: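 Quantitative high-throughput screen: compounds were pinned onto parental HEK293 cells (2,000 per well) after a minimum 5 h settling at 37 C, incubated 18 h at 37 C, and intracellular ATP measured by luciferase luminescence.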

[20] = qHTS assay for cell viability of the p53RE-bla HCT-116 cell line (AID 743292); conditions: p53RE-bla HCT-116 viability, ATP luminescence, 16 h; series mostly up to 95 µM; note: % is set by controls: 0 for no effect and ±100 for the full control effect; nearly all actives have a fitted effect of over 55% in size
Method in brief: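 HCT-116 p53RE-bla cells seeded 4,000/well; 5 h at 37 C; compound (DMSO) added; 16 h at 37 C; CellTiter-Glo added, 30 min RT; luminescence read.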

CCCC(=O)OC(=O)CCC
inactive: Potency [1] > 92 µM | Potency [2] | Potency [3] | Potency [4] | outcome [5] | outcome [6] | caspase-3 activation [7] 0.516% | outcome [8] | outcome [9] | Potency [10] | Potency [11] | Potency [12] | Potency [13] | Potency [14] | Potency [15] | Potency [16] | max response [17] -9.39% and -1.32% | max response [18] -5.41% and 18.3% | max response [19] -4.88% and -8.13% | Potency [20]

C1CCCNCC1
inactive: Potency [1] > 92 µM | Potency [2] | Potency [3] | Potency [4] | outcome [5] | outcome [6] | caspase-3 activation [7] 2.08% | outcome [8] | outcome [9] | Potency [10] | Potency [11] | Potency [12] | Potency [13] | Potency [14] | Potency [15] | Potency [16] | max response [17] 0.101% | max response [18] -5.98% | max response [19] -3.87% | Potency [20]

COc1cc(-c2ccc(N=C=O)c(OC)c2)ccc1N=C=O
inactive: Potency [1] > 92 µM | Potency [2] | Potency [3] | Potency [4] | outcome [5] | outcome [6] | caspase-3 activation [7] 2.71% | outcome [8] | outcome [9] | Potency [10] | Potency [11] | Potency [12] | Potency [13] | Potency [14] | Potency [15] | Potency [16] | max response [17] 20.1% | max response [18] 21.7% and 2.99% | max response [19] -1.14% and -5.75% | Potency [20]

CC(=O)Nc1cccc(C)c1
inactive: Potency [1] > 92 µM | Potency [2] | Potency [3] | Potency [4] | outcome [5] | outcome [6] | caspase-3 activation [7] -2.37% | outcome [8] | outcome [9] | Potency [10] | Potency [11] | Potency [12] | Potency [13] | Potency [14] | Potency [15] | Potency [16] | max response [17] -3.01% | max response [18] -7.75% | max response [19] 2.07% | Potency [20]

Cc1cccnc1
inactive: Potency [1] > 92 µM | Potency [2] | Potency [3] | Potency [4] | outcome [5] | outcome [6] | caspase-3 activation [7] -1.09% | outcome [8] | outcome [9] | Potency [10] | Potency [11] | Potency [12] | Potency [13] | Potency [14] | Potency [15] | Potency [16] | max response [17] -1.1% | max response [18] -3.56% | max response [19] -8.35% | Potency [20]
